Compound activity: PubChem, National Center for Advancing Translational Sciences (NCATS)
This is a sample that favours compounds with a hit; in the whole collection about 10% have one here.
MCF10A rereplic = induces DNA re-replication in MCF 10a normal breast cells | MCF 10A DNA re-replication, Hoechst nuclear intensity, 48 h | 350,000 compounds, 2.9% hits | Potency, µM (doses to about 46.1 µM), hits mostly activators; note: nearly all actives have a fitted effect of over 50% in size
SW480 rerep = induces DNA re-replication in SW480 colon adenocarcinoma cells | SW480 DNA re-replication, Hoechst DNA content imaging, 48 h | Potency, µM (highest dose often 46.1 µM), most hits filed as activators | 340,000 compounds, 1.8% hits | AID 624297; note: nearly all actives have a fitted effect of over 55% in size
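250 cells/well; 23 nL cpd via pin tool; 48 hr, 37 C, 5% CO2; Hoechst 40 min; imager read of total nuclear intensity, ex 405/em 500-530 nm.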
Gal4-VP16 FLuc = counter-screen for ROR gamma inhibitors: Gal4-VP16 reporter; Drosophila S2 Gal4-VP16 UAS-luciferase, luminescence, 20 h; Potency, µM (highest dose often 53.6 µM), hits mostly inhibitors; 310,000 compounds, 3.5% hits;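 note: Gal4-VP16 expression switched on by copper sulfate through the metallothionein promoter; nearly all actives have a fitted effect of over 50% in size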
KB-V1 MDR tox = kills drug-selected multidrug resistant KB-V1 cells; KB-V1 MDR cells viability, CellTiter-Glo, 72 h; Potency, µM (series often up to 46.1 µM), usual class: cytotoxic; 400,000 compounds, 3.4% hits; AID 1347076; note: nearly all actives have a fitted effect of over 60% in size
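Following 72 h at 37 degrees C with compound, KB-V1 cell viability was read by CellTiter-Glo luminescence, medium being phenol-red-free DMEM plus 10% FBS; concentration-response parameters came from normalized, curve-fitted qHTS data.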
KB-3-1 tox = KB-3-1 parental cell cytotoxicity | 400,000 compounds, 1.4% hits | AID 1347075 | KB-3-1 viability, CellTiter-Glo ATP luminescence, 72 h | Potency, µM (titrated, usually from 46.1 µM), usual class: cytotoxic; note: nearly all actives have a fitted effect of over 60% in size
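KB-3-1 parental drug-naive adenocarcinoma cells in DMEM/10% FBS, incubated 72 h at 37 C with pin-transferred compounds across a concentration series. Viability by CellTiter-Glo luminescence; concentration-response curves fitted after normalization.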
RORgamma inh = ROR gamma (mouse) transcription inhibition; P51450; Drosophila S2 Gal4-RORgamma UAS-luciferase reporter, 20 h; Potency, µM (doses to about 53.6 µM), actives largely listed as inhibitors; 310,000 compounds, 5.4% hits; note: nearly all actives have a fitted effect of over 60% in size
Target sequence (P51450 whole entry, looked up, the tested form may be a part): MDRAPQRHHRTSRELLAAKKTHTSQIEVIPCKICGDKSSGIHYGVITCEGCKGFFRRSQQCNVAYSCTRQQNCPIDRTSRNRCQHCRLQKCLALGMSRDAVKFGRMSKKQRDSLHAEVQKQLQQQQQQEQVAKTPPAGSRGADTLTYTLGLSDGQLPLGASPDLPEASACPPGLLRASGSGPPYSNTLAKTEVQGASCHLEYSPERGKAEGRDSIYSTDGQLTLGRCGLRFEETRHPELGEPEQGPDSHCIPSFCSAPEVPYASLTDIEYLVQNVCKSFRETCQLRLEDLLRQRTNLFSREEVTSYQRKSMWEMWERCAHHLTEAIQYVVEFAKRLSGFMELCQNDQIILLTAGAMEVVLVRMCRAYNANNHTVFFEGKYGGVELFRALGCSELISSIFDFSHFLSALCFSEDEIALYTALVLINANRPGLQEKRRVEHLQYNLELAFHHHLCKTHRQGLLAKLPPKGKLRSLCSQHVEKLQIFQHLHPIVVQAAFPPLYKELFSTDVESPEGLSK
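Drosophila Schneider cells stably carrying a metallothionein-driven Gal4 DBD–ROR gamma fusion and a UAS-Photinus luciferase reporter were exposed to compound for 1 hr, then induced with copper sulfate (700 uM final) for 20 hr at ambient temperature before luminescence reading.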
Hits are given with their value; – = inactive; ? = inconclusive; · = no result given; [ ] = dose if it differs, or a comment. Calls come from the whole dose curve; as a rule, active = well fitted curve in the direction sought with a large enough effect; inconclusive = small, poorly fitted or top-dose-only effect, or another doubt; inactive = no such curve, though single readings can be large; an effect the other way counts as inactive or inconclusive.

SMILES | MCF10A rereplic | SW480 rerep | Gal4-VP16 FLuc | KB-V1 MDR tox | KB-3-1 tox | RORgamma inh
O=C(CSCc1cnn(-c2ccccc2)c1-n1cccc1)NCc1cccs1 | – | – | – | – | – | –
Cn1c(-c2ccccc2)cnc1SCC(=O)N1CCCc2ccccc21 | – | – | ? | 5.8µM | – | ?
CCN1CCN(S(=O)(=O)c2ccc(Cl)c(C(=O)NC3CC3)c2)CC1 | – | – | · | – | – | ·
Cc1c(Cl)cccc1NC(=S)NCc1cccn1C | – | – | 17.8µM | – | – | 4.47µM
Cn1c(SC(C(=O)Nc2ccc(F)cc2)c2ccccc2)nc2ccccc21 (centres undefined) | – | ? | ? | ? | – | 11µM
Cc1ccc(-c2n[nH]c(=S)n2C)cc1 | – | – | ? | 16µM | ? | ?
COc1ccc(N2CCN(CCC(=O)c3ccc4ccccc4c3)CC2)cc1 | 10.3µM | ? | ? | ? | – | ?
CCc1cc(C(=O)NNC(=S)Nc2cccc(C)c2)cs1 | ? | – | – | – | – | ?
Clc1ccc(Cn2ncc3c(NCCN4CCOCC4)ncnc32)cc1 | – | – | – | 21µM | – | –
CC1=NN(C(N)=S)C(=O)C1N=Nc1cccc([N+](=O)[O-])c1 (centres undefined) | ? | – | 1.6µM | – | ? | 0.5µM
O=[N+]([O-])c1cc([N+](=O)[O-])c2nonc2c1Nc1ccc(O)cc1 | – | – | 12.6µM | – | – | 11.2µM
Cc1cc(C)n(-c2ccc(C(=O)Nc3ccc(S(=O)(=O)N(C)C)cc3)cc2)n1 | ? | – | – | ? | – | ?
Cn1cnnc1Sc1nc([N+](=O)[O-])nn1C | – | – | – | – | – | –
Cc1ccc(C)c(CN2C(=O)c3ccccc3S(=O)c3ccc(C(=O)N4CCCCC4)cc32)c1 (centres undefined) | · | · | · | – | – | ·
COc1ccc(OC)c2sc(N(Cc3cccnc3)C(C)=O)nc12 | · | · | · | – | – | ·
O=C(c1ccc(Cl)c(Cl)c1)N1CCC(=O)N(C(COCc2cccc(C(F)(F)F)c2)Cc2ccccc2)CC1 (centres undefined) | ? | 18µM | ? | ? | ? | –
Nc1c(C(=O)Nc2ccccc2)sc2nc(-c3cccnc3)ccc12 | · | · | – | · | · | –
Cc1ccc(CN2CCCN(C)CC2)c(C)c1 | 21µM | – | – | – | – | –
COc1ccc2oc(C(=O)N3CCN(C/C=C/c4ccccc4)CC3)c(C)c2c1 | 23.1µM | – | · | – | – | ·
Cc1cc2sc3ccccc3c(=O)c2c(C)c1O | – | – | – | 18µM | ? | –
OC(CN1C=CCc2ccccc21)c1ccc(Cl)cc1Cl (centres undefined) | · | · | · | ? | – | ·
COc1cc(/C=C2\SC(=S)N(CC(=O)Nc3ccccn3)C2=O)cc(OC)c1OC | – | ? | – | – | ? | –
O=c1ccc2cc3c(-c4ccccc4)coc3cc2o1 | 23.1µM | – | – | 6.51µM | 18.4µM | –
CCOc1ccc(CN(C)c2ccc(S(=O)(=O)N3CCN(C)CC3)cc2[N+](=O)[O-])cc1OC | ? | – | · | 2.3µM | 7.3µM | ·
O=C(c1cccnc1)N1N=C(c2cccs2)CC1c1ccc(F)cc1 (centres undefined) | – | – | –[10 µM] | ? | – | –
SMILES | MCF10A rereplic | SW480 rerep | Gal4-VP16 FLuc | KB-V1 MDR tox | KB-3-1 tox | RORgamma inh
COc1ccc(C2Nc3ccccc3C(=O)N2c2ccc(Cl)cc2)cc1COc1ccc(NC(C)=O)cc1 (centres undefined) | · | · | · | – | ? | ·
Cc1ccc(-c2c[n+](Cc3ccc(Cl)c(Cl)c3)c3n2CCC3)cc1 | ? | – | ? | – | 3.66µM | ?
NNC(=O)CS(=O)(=O)c1ccc(Cl)cc1 | – | – | – | – | – | –
COc1cccc(-c2nnc(NC(=O)c3ccc4ncsc4c3)o2)c1 | 6.5µM | – | 0.56µM | ? | ? | 0.56µM
COc1cccc(C(=O)Nc2nnc(-c3cccs3)o2)c1 | – | – | 0.79µM | ? | ? | 0.63µM
C=CCNC(=O)c1ccsc1N | · | · | · | – | – | ·
CC[C@@H](C)[C@@H](C(=O)N1CCN(C(=O)OC(C)(C)C)CC1)n1cc(CCCCNC(=O)OC(C)(C)C)nn1 | ? | – | – | 20.6µM | ? | ?
c1cncc(Nc2nc(-c3ccncc3)cs2)c1 | ? | ? | – | – | – | –
O=C(CN1CCN(c2ccc(F)cc2)CC1)N1CCC(Cc2ccccc2)CC1 | 8.2µM | 8.2µM | ? | ? | – | –
O=C(COc1ccc(Cl)cc1)c1ccc(O)cc1O | – | – | 1.4µM | – | – | 0.16µM
CCC(NC(=O)c1cccc(Cn2nc(C)c([N+](=O)[O-])c2C)c1)c1ccc(C(C)C)cc1 (centres undefined) | – | – | – | 2.91µM | – | –
O=C1O[C@@H]([C@@H](O)CO)[C@@H](O)[C@H]1O | – | – | – | · | · | –
Cc1ccc(NC(=O)C2CCC(CNS(=O)(=O)c3ccc4c(c3)CCCC(=O)N4)CC2)cc1F (centres undefined) | · | · | · | – | ? | ·
Cc1cc(Cl)ccc1NC(=O)CCn1nc(C)c2c(C)n(-c3ccccc3)nc2c1=O | · | · | · | – | – | ·
COc1ccc(C(=O)CNc2ccccc2CO)cc1 | ? | ? | – | – | – | –
O=C(CN1C(=O)CCC1=O)Nc1nc(-c2ccccn2)cs1 | – | – | – | – | – | –
CCCC[n+]1ccn(-c2nc3ccccc3nc2[N-]S(=O)(=O)c2cccs2)c1 | ? | 16µM | – | – | – | –
Cc1cccc(NC(=O)C2CCCN(S(=O)(=O)c3ccc4c(c3)oc(=O)n4C)C2)c1C (centres undefined) | · | · | · | – | – | ·
COc1ccc(C(=O)N2CCC[C@@]3(CCN(c4cccc(-c5ccccc5)c4)C3)C2)cc1 | · | · | – | · | · | –
COc1ccc(S(=O)(=O)c2c(SC)nn(Cc3ccccc3C)c2NC(C)=O)cc1 | · | · | · | – | – | ·
Cn1cnc([N+](=O)[O-])c1S(=O)(=O)c1cccc(Cl)c1 | 3.7µM | 5.8µM | 5µM | ? | ? | 2.8µM
Cc1cc(OCC(=O)Nc2cc(S(=O)(=O)N3CCOCC3)ccc2N2CCCC2)ccc1C(C)C | – | – | · | 7.31µM | – | ·
O=C(O)c1ccc2c(ccc3nn(-c4ccc(/C=C/c5ccc(-n6nc7ccc8cc(C(=O)O)ccc8c7n6)cc5[S+](=O)([O-])[O-])c([S+](=O)([O-])[O-])c4)nc32)c1 | · | · | · | – | – | ·
Cn1cc(S(=O)(=O)N2CCCCCC2)cc1C(=O)N1CCN(c2cccc(C(F)(F)F)c2)CC1 | · | · | · | 21µM | ? | ·
